The values below come from PubChem BioAssay.

Values without a mark were called inactive. The source made the active and inactive calls.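 How the source made its calls, unless noted: active means luciferase signal above three times the same-plate solvent-only control wells; inactive means the rest.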

Experiment [1] addresses NAD(+) hydrolase SARM1 (Homo sapiens) (UniProt Q6SZW1). Description: SARM1 TIR NADase inhibitors, cell lysate, NAD-Glo luminescence (AID 1508614;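 active means compound whose remaining NAD level is above about 45 nM, limit read from the data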;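 further: higher remaining NAD means stronger inhibition of SARM1 NADase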). As to conditions: SAM-TIR HEK293T lysate NADase, at 1 µM, active compounds read high.
The target in experiment [2] is Mitogen-activated protein kinase 7 (Homo sapiens) (UniProt Q13164). Description: ERK5 transactivation activators in reporter cells, primary screen, cell-based, HTS (AID 1508626).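 Further: luciferase driven by Gal4-ERK5 fusion binding five Gal4 sites before minimal TATA.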 The note with it: HeLa Gal4-ERK5 transactivation, 18 h, at 5 µM, active compounds read high.
Mitogen-activated protein kinase 7 (Homo sapiens), sequence (Q13164 whole entry, looked up, the tested form may be a part): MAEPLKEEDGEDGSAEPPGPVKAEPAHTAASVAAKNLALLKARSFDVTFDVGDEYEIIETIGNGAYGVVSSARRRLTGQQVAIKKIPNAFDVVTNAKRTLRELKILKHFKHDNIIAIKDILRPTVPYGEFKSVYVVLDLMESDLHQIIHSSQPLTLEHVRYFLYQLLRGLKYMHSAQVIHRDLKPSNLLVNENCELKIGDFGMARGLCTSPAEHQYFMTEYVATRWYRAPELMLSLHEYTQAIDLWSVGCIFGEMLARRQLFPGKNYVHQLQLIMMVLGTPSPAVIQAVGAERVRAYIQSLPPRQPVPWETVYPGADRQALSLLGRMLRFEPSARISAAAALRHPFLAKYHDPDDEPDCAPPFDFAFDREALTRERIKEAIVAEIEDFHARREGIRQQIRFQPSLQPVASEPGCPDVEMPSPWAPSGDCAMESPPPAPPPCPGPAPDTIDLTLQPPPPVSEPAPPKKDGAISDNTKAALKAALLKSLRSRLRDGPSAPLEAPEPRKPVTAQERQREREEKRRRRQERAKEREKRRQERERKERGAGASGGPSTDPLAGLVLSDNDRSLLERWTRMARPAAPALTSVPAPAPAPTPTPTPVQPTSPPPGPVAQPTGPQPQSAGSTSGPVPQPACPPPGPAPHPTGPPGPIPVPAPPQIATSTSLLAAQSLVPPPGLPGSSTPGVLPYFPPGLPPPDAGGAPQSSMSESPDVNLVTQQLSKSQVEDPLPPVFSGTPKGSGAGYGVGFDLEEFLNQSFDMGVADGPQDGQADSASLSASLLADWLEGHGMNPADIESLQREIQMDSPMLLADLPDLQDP
The nature of experiment [3]: hESC survival regulators, cell-based (AID 493140; call rule not given here;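 further: cells exposed to compounds for four days before counting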). As to conditions: human embryonic stem cell survival screen; active compounds read high.

NAD(+) hydrolase SARM1 (Homo sapiens), sequence (Q6SZW1 whole entry, looked up, the tested form may be a part): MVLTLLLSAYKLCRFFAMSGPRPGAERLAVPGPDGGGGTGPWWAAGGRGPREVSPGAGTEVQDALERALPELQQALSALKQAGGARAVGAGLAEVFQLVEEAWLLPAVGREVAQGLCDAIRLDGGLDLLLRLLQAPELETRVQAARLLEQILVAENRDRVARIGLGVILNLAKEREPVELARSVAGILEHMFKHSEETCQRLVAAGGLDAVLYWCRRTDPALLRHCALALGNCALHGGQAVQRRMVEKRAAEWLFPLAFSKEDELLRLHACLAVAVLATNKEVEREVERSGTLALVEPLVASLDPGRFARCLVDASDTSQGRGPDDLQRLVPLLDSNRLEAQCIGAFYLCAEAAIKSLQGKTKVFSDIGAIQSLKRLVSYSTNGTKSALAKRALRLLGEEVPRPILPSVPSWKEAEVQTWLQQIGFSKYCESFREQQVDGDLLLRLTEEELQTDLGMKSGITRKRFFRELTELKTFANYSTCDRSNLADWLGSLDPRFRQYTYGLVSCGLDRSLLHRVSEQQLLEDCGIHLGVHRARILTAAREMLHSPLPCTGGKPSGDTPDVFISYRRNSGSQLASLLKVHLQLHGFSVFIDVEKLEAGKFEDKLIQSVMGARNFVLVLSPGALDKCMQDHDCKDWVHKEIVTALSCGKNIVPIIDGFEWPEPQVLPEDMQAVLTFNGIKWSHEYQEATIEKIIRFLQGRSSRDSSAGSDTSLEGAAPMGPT

As to `C[C@@H]1O[C@@H]1P(=O)(O)O`, the remaining NAD in experiment [1] was 10 nM. Besides, the luciferase signal in experiment [2] is 76 AU.
Take `CC[C@H](/C=C/[C@@H](C)[C@H]1CC[C@H]2[C@@H]3CCC4=CC(=O)CC[C@]4(C)[C@H]3CC[C@]12C)C(C)C`: the luciferase signal in experiment [2] was 56 AU.
Take `C=CCCCCCCCCCCCC(O)CC(O)COC(C)=O` (centres undefined): the luciferase signal in experiment [2] is 48 AU.
`C[C@]12CC[C@@H]3c4ccc(OC(=O)c5ccccc5)cc4CC[C@H]3[C@@H]1CC[C@@H]2O`: the remaining NAD in experiment [1] is 10 nM. In experiment [2], the luciferase signal is 56 AU.
As to `CN[C@@H]1[C@H](O[C@H]2[C@H](O[C@H]3[C@H](O)[C@@H](O)[C@H](N=C(N)N)[C@@H](O)[C@@H]3N=C(N)N)O[C@@H](C)[C@]2(O)C=O)O[C@@H](CO)[C@H](O)[C@H]1O`, the remaining NAD in experiment [1] was 10 nM. In addition, in experiment [2], the luciferase signal was 80 AU.
For the compound `O=c1c(O)c(-c2ccccc2)oc2cccc(O)c12`, in experiment [2], the luciferase signal was 60 AU.
The same measure, in the same setting: under `COC(=O)C[C@H]1C(C)(C)C(=O)[C@@H]2CC3C4=CC(=O)O[C@@H](c5ccoc5)[C@]4(C)CCC3[C@@]1(C)C2=O` (some centres undefined) stands 24 AU; under `CC(C)CCC[C@@H](C)[C@H]1CC[C@H]2[C@@H]3CC(=O)[C@H]4C[C@@H](O)CC[C@]4(C)[C@H]3CC[C@]12C`, 216 AU (active).
With `CC[C@H]1OC(=O)C[C@@H](O)[C@H](C)[C@@H](O[C@@H]2O[C@H](C)[C@@H](O)[C@H](N(C)C)[C@H]2O)[C@@H](CCN2C[C@H](C)C[C@H](C)C2)C[C@@H](C)C(=O)/C=C/C(C)=C/[C@@H]1CO[C@@H]1O[C@H](C)[C@@H](O)[C@@H](OC)[C@H]1OC`, in experiment [1], the remaining NAD was 10 nM. For the same compound, the luciferase signal in experiment [2] was 36 AU.
`CC(C)(O)[C@H]1CC[C@]2(C)[C@H]3CC[C@@H]4[C@@]5(C)CCCC(C)(C)[C@@H]5[C@@H](O)C[C@@]4(C)[C@]3(C)CC[C@@H]12`: in experiment [2], the luciferase signal was 84 AU.
For the compound `CC(=O)O[C@@](C)(CCC=C(C)C)C1CC=C(C)CC1` (some centres undefined), the luciferase signal in experiment [2] is 72 AU.
For `CCN[C@@H]1C[C@H](N)[C@@H](O[C@H]2OC(CN)=CC[C@H]2N)[C@H](O)[C@H]1O[C@H]1OC[C@](C)(O)[C@H](NC)[C@H]1O`, the remaining NAD in experiment [1] was 10 nM. Further, the luciferase signal in experiment [2] was 56 AU.
In the case of `C[C@@H]1C\C=C/C=C/C=C/C=C/[C@H](O[C@@H]2O[C@H](C)[C@@H](O)[C@H](N)[C@@H]2O)C[C@@H]2O[C@](O)(C[C@@H](O)C[C@@H]3O[C@@H]3/C=C\C(=O)O1)C[C@H](O)[C@H]2C(=O)O`, the remaining NAD in experiment [1] is 10 nM. In experiment [2], the luciferase signal is 292 AU.
For `COC(=O)Oc1ccccc1C(=O)O`, the luciferase signal in experiment [2] is 40 AU.
`CC1(C)S[C@@H]2[C@H](NC(=O)[C@H](C(=O)O)c3ccsc3)C(=O)N2[C@H]1C(=O)O`: the survival in experiment [3] is 15.8. For the same compound, in experiment [1], the remaining NAD was 10 nM. In addition, in experiment [2], the luciferase signal was 44 AU.
On to `CC(=O)O[C@H]1CC[C@@]2(C)C(=CC[C@H]3[C@@H]4CC[C@H]([C@H](C)CCCC(C)C)[C@@]4(C)CC[C@@H]32)C1`, for which, in experiment [2], the luciferase signal is 56 AU.
Consider `CC(=O)OCC(=O)[C@@]1(O)[C@@H](C)C[C@H]2[C@@H]3CCC4=CC(=O)C=C[C@]4(C)[C@@]3(F)[C@@H](O)C[C@@]21C`, for which the remaining NAD in experiment [1] is 10 nM. Also, the luciferase signal in experiment [2] was 132 AU.
For `CC1CCC2(OC1)OC1CC3C4CCC5C[C@@H](O)CCC5(C)C4=CCC3(C)C1C2C` (some centres undefined), the luciferase signal in experiment [2] is 644 AU (active).
On to `CC(=O)OC1C[C@@]2(C)C(CC[C@@H]2C(C)=O)C2CCC3=CC(=O)CC[C@]3(C)C12` (some centres undefined), for which, in experiment [2], the luciferase signal was 108 AU.
For `CC1(C)S[C@@H]2[C@H](N3C(=O)[C@@H](c4ccccc4)NC3(C)C)C(=O)N2[C@H]1C(=O)O`, the remaining NAD in experiment [1] was 10 nM. In addition, in experiment [2], the luciferase signal was 40 AU.
The corresponding values for `CO[C@H]1C[C@@H]2CC[C@@H](C)[C@@](O)(O2)C(=O)C(=O)N2CCCC[C@H]2C(=O)O[C@H]([C@H](C)C[C@@H]2CC[C@@H](O)[C@H](OC)C2)CC(=O)[C@H](C)/C=C(\C)[C@@H](O)[C@@H](OC)C(=O)[C@H](C)C[C@H](C)\C=C/C=C/C=C/1C` are 10 nM and 64 AU.
On to `CC(=O)[C@@]12O[C@](C)(c3ccccc3)O[C@@H]1C[C@H]1[C@@H]3CCC4=CC(=O)CC[C@]4(C)[C@H]3CC[C@@]12C`, for which, in experiment [1], the remaining NAD is 10 nM. Besides, the luciferase signal in experiment [2] is 76 AU.
Turning to `CN[C@@H]1[C@@H](O)[C@@H](O[C@@H]2[C@@H](O)[C@H](O[C@H]3OC(CN)=CC[C@H]3N)[C@@H](N)C[C@H]2N)OC[C@]1(C)O`, the remaining NAD in experiment [1] is 10 nM. In addition, in experiment [2], the luciferase signal is 48 AU.
Turning to `O=c1c2cc(O)c(O)cc2oc2cc(O)c([C@@H]3O[C@H](CO)[C@@H](O)[C@H](O)[C@H]3O)c(O)c12`, the luciferase signal in experiment [2] was 48 AU.
Turning to `C[C@H]1C[C@@H]2[C@H]([C@@H](O)C[C@@]3(C)[C@H]2CC[C@]3(O)C(=O)COC(=O)CCC(=O)O)[C@@]2(C)C=CC(=O)C=C12`, the remaining NAD in experiment [1] is 10 nM. The luciferase signal in experiment [2] is 72 AU.
For `O=c1cc(-c2cccc(O)c2)oc2ccc(O)cc12`, the luciferase signal in experiment [2] is 124 AU.
As for `CO[C@@H]1[C@@H](O[C@@H]2O[C@H](C)[C@@H](O[C@H]3C[C@@](C)(O)[C@@H](O)[C@H](C)O3)[C@H](N(C)C)[C@H]2O)[C@@H](CC=O)C[C@@H](C)[C@@H](O[C@H]2CC[C@H](N(C)C)[C@@H](C)O2)/C=C/C=C/C[C@@H](C)OC(=O)C[C@H]1O`, the remaining NAD in experiment [1] was 10 nM. Further, the luciferase signal in experiment [2] was 216 AU.
Consider `Cn1nnnc1SCC1=C(C(=O)O)N2C(=O)[C@@H](NC(=O)[C@H](OC=O)c3ccccc3)[C@H]2SC1`, for which the remaining NAD in experiment [1] was 10 nM. In experiment [2], the luciferase signal was 16 AU.
